# From PubChem BioAssay AID588795 (National Center for Advancing Translational Sciences (NCATS), 2011)
# Hit rate of the full screen: of about 390,000 compounds, about 1,400 (0.36%) were called active. Where a call stands in place of a potency, no number is given. Another 2% or so got no clear call; they are omitted. The call rests on the fitted dose curve; in most records, active means well fitted inhibition curve with a large enough effect; inconclusive means small, poorly fitted or top-dose-only effect; inactive means no such curve, though single readings can be large or run the other way. The sample as a whole holds a higher share of actives than the screen did.
# Biological target: Flap endonuclease 1 (Homo sapiens) (UniProt P39748)
# Sequence (P39748 whole entry, looked up): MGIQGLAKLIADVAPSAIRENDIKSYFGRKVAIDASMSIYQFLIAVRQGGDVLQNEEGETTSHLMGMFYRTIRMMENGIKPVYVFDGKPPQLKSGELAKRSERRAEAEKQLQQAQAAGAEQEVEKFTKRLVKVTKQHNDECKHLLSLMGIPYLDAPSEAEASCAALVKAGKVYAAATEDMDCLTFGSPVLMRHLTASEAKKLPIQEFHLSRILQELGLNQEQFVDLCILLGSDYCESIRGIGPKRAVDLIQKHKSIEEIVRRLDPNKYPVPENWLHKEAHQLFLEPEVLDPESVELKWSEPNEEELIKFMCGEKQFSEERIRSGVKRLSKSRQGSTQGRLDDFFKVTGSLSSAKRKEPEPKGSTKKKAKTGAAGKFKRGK
# Assay: qHTS Assay for the Inhibitors of Human Flap endonuclease 1 (FEN1). Further: nearly all actives have a fitted effect of over 65% in size.
# Conditions: Recombinant FEN1 flap cleavage, fluorescence, 15 min; series mostly up to 114 µM
# Excerpt: The major human flap endonuclease FEN1 is an efficient structure-specific enzyme that recognizes and cleaves a 5'-unannealed DNA flap. It belongs to the RAD2 family nucleases, which are involved in DNA metabolism and are highly conserved in prokaryotes and eukaryotes. FEN1 is a key enzyme in DNA replication, repair and maintenance of genomic stability. 5'-flap removal by FEN1 is critical for Okazaki fragment processing during lagging strand DNA synthesis, long-patch base excision repair (LP BER), and regulating or facilitating recombination events. […] Deletion of the yeast FEN1 gene, i.e. rad27, results in an increased frequency of short DNA (3-32 bp) repeats, micro- and mini-satellite formation, trinucleotide repeat expansion, spontaneous recombination events, and a severe growth defect in association with cell cycle arrest in late S/G2 phase. […] Cells from fen1-/- blastocysts show increased apoptotic cell death after ionizing radiation treatment, and chicken cells lacking the fen1 gene are hypersensitive to DNA alkylating agents, e.g. methylmethane sulfonate (MMS) and N-methyl-N'-nitro-N-nitrosoguanidine (MNNG), as well as hydrogen peroxide.
# NIH Chemical Genomics Center [NCGC]
# NIH Molecular Libraries Probe Centers Network [MLPCN]
# Assay Submitter (PI): David Wilson, National Institute of Aging
# Three uL of reagents (buffer in column 3 and 4 as negative control and 10 nM FEN1 in columns 1, 2, and 5-48) were dispensed into 1,536-well black solid-bottomed plate. Compounds (23 nL) were transferred via Kalypsys pin tool equipped with 1536-pin array (10 nL slotted pins, V&P Scientific, San Diego, CA). The plates were then incubated for 15 min at room temperature, and 1 uL substrate (50 nM final concentration) were added to start the reaction read twice at 0 min read and 15 min on ViewLux reader. Throughout the screen, reagent bottle and all liquid lines were chilled and made light-tight to minimize reagent degradation. All screening operations were performed on a fully integrated robotic system (Kalypsys, San Diego, CA) containing one RX-130 and two RX-90 anthropomorphic robotic arms (Staubli, Duncan, SC). Library plates were screened starting from the lowest and proceeding to the highest concentration, and a "double-dipping" step of the highest concentration was required to access higher concentrations of compounds. Vehicle-only plates, with DMSO being pin-transferred to the entire column 5-48 compound area, were inserted uniformly at the beginning and the end of each library in order to monitor for and record any shifts in the background, which can be affected by reagent dispensers or loss in enzyme activity overtime. Screening data was corrected, normalized, and concentration-effect relationships were derived by using publicly-available curve fitting algorithms developed in-house (http://ncgc.nih.gov/pub/openhts). A four parameter Hill equation was fitted to the concentration-response data by minimizing the residual error between the modeled and observed responses.
# Potency means the concentration at half of the fitted maximal effect.
row,Structure (SMILES),Potency
1,CCN1CCN(c2ccc(/C=C/c3ccnc4ccccc34)cc2)CC1,inactive
2,COc1nc(N=C(N)N)nc2c(C)cccc12,39.8 µM (active)
3,COc1cc(OC)c2c(C)cc(=O)oc2c1C(CCN1CCCCC1)c1ccc(N(C)C)cc1 (stereo not given),inactive
4,C[C@@H]1CC[C@@]2(OC1)O[C@H]1C[C@H]3[C@@H]4CC=C5C[C@@H](O)[C@H](O)C[C@]5(C)C4CC[C@]3(C)[C@H]1[C@@H]2C (stereo not given in full),inactive
5,O=C(O)C1=C/C(=C/C=[N+]2c3cc(O)c(O[C@H]4OC(CO)[C@@H](O)[C@@H](O)[C@@H]4O)cc3C[C@@H]2C(=O)[O-])C[C@H](C(=O)O)N1 (stereo not given in full),inactive
6,Cc1ccc(-c2nn(-c3ccccc3)cc2/C=C2\SC(=S)N(CCCCCC(=O)O)C2=O)o1,31.6 µM (active)
7,Oc1ccc(Br)cc1C1C=C(c2ccc3c(c2)OCO3)NC(c2ccc(Cl)cc2)N1 (stereo not given),inactive
8,Cc1nc(N=C(N)N)nc2c(C)cccc12,35.5 µM (active)
9,CCC1(C)Cc2c(sc3[nH]c(=S)n(Cc4ccccc4)c(=O)c23)CO1 (stereo not given),inactive
10,CN1CCN(/[N+]([O-])=N/Oc2ccc([N+](=O)[O-])cc2[N+](=O)[O-])CC1,inactive
11,CCOC(=O)c1[nH]c2ccc(OC)cc2c1NC(=O)N1CCOCC1,inactive
12,S=c1[nH]nc(-c2cc(-c3ccsc3)n[nH]2)n1-c1ccccc1,inactive
13,Cc1ccc(C)c(Nc2nnc(-c3ccc(C)c(S(=O)(=O)N4CCCCC4)c3)c3ccccc23)c1,89.1 µM (active)
14,COc1ccc(Nc2cc(C(=O)NCCCN(C)c3ccccc3)c3ccccc3n2)c(OC)c1,inactive
15,Cc1ccc(C)c(N2CCN(CCCNC(=O)Nc3ccc(Cl)cc3)CC2)c1,inactive
16,CCOC(=O)C1Nc2ccc(C(F)(F)F)cc2C2C=CCC12 (stereo not given),inactive
17,NS(=O)(=O)c1ccc(NC(=O)CSc2nnc3c(n2)[nH]c2ccccc23)cc1,inactive
18,O=C(COc1ccccc1C(=O)Nc1ccccc1)Nc1cccc(F)c1,inactive
19,CN(C(=N)N)c1ccc(/C=C2\C=Cc3ccccc32)cc1,inactive
20,CO/N=C/c1ccc(N2CCN(C(=O)c3cccc(Cl)c3)CC2)c([N+](=O)[O-])c1,inactive
21,CNCCCOc1cc2nc(N3CCCN(C)CC3)nc(NC3CCN(C)CC3)c2cc1OC,22.4 µM (active)
22,CNc1ccc(-c2nc(-c3ccco3)no2)cc1[N+](=O)[O-],inactive

row,Structure (SMILES),Potency
1,CCc1cnc2c(c1SCC(=O)c1ccccc1)c(=O)n(C)c(=O)n2C,inactive
2,Cc1ccc(S(=O)(=O)c2c(Nc3cccc(Cl)c3)sc(C(=O)c3ccc4c(c3)OCO4)c2N)cc1,inactive
3,CCC(=C/c1sc2ccc3ccccc3c2[n+]1C)/C=C1\Sc2ccc3ccccc3c2N1C,12.6 µM (active)
4,COc1ccc(CN(Cc2ccccc2)C(=O)c2ccc(O)cc2)cc1COc1ccc(NC(C)=O)cc1,inactive
5,CS(=O)c1ccc(/C=C2\C=Cc3ccccc32)cc1 (stereo not given),inactive
6,C#CCOCCOCCOCCNc1nc(N2CCN(C(=O)Cn3cc(CCO)nn3)CC2)nc(N2CCN(C(=O)[C@H](CCCCN)n3cc(CCCC)nn3)CC2)n1,inactive
7,c1ccc(Cn2nnc3c(N4CCCCC4)ncnc32)cc1,inactive
8,Cc1cc[n+](C2CCCCC2)cc1,inactive
9,O=C1COc2ccc(-c3csc(-c4ccc(Cl)cc4)n3)cc2N1,inactive
10,N#Cc1ccc[n+](CC(=O)c2ccc(F)cc2)c1,inactive
11,CCc1nnc(NC(=O)c2cc(S(=O)(=O)N3CCCCC3)ccc2C)s1,inactive
12,COCCNC(=O)Nc1ccc2nc(-c3ccco3)c(-c3ccco3)nc2c1,11.2 µM (active)
13,CSc1nnc(SCc2nc3sc(C(=O)O)c(C)c3c(=O)[nH]2)s1,20 µM (active)
14,N#CCC(=O)N/N=C/c1cn(Cc2ccc3ccccc3c2)c2ccccc12,inactive
15,OC(CBr)C[n+]1cccc2cc(Br)ccc21 (stereo not given),inactive
16,CCC(C)N(c1ccc(/C=C/c2ccnc3ccccc23)cc1)C(C)CC (stereo not given),inactive
17,CO[C@H]1O[C@@H]2O[C@@]3(C)CC[C@@H]4[C@@H](C)CC[C@@H]([C@H]1C)[C@@]24OO3,inactive
18,COc1ccc(C2Nc3ccc(NC(=O)COC(C)=O)cc3C(=O)N2Cc2ccccc2)cc1COc1ccc(NC(C)=O)cc1 (stereo not given),inactive
19,Cc1ccc(Cl)cc1NC(=O)/C(C#N)=C\c1cn(Cc2ccc(F)cc2)c2ccccc12,89.1 µM (active)
20,C[C@]12CC[C@H](O)CC1=CCC1C2CC[C@@]2(C)C1CC[C@@H]2NC(=O)CCC(=O)O (stereo not given in full),inactive
21,OC[C@@H]1O[C@H](n2cnc3c(SCc4ccccc4)ncnc32)[C@H](O)[C@H]1O,inactive
22,CC(C)(C)OC(=O)N1CCC(c2c(C(=O)NCc3ccccn3)cnn2-c2ccc(F)cc2)CC1,inactive

row,Structure (SMILES),Potency
1,O=C1/C(=C\c2ccccc2Cl)SC(=S)N1CCC(=O)N1CCCc2ccccc21,inactive
2,CN(C(=O)COC(=O)c1cc(-c2ccco2)nc2ccccc12)C1CCS(=O)(=O)C1 (stereo not given),50.1 µM (active)
3,CCOc1ccc(NC(=O)CSc2nnc3c(n2)[nH]c2ccc(S(=O)(=O)N4CCOCC4)cc23)cc1,inactive
4,Cc1ccc(C(=O)O)cc1-c1ccc(/C=C2\SC(=O)N(CC(=O)Nc3ccc4c(c3)OCO4)C2=O)o1,39.8 µM (active)
5,CN(C)c1ccc(/C=c2\[nH]c(=O)/c(=C/c3ccc(N(C)C)cc3)[nH]c2=O)cc1,inactive
6,CC(=O)OC1CCC2(C)C(=CCC3C4CC(=O)N(O)C(=O)C4(C)CCC32)C1 (stereo not given),3.16 µM (active)
7,ClC/C=C/C[n+]1ccccc1Cl,inactive
8,CN(C(=O)CSc1nc2ccc(NC(=O)COc3ccccc3)cc2s1)c1ccccc1,inactive
9,CC(=O)Nc1ccc2nc(SCCOc3cc(C)cc(C)c3)sc2c1,inactive
10,O=C(Nc1ccc(N2CCOCC2)cc1)c1ccc(-c2ccccc2[N+](=O)[O-])o1,inactive
11,CC(C)(C)c1ccc(C(=O)C[n+]2cccc3cc(Cl)ccc32)cc1,inactive
12,O=C(NNc1c2ccccc2nc2ccccc12)c1cc2ccccc2cc1O,50.1 µM (active)
13,Cn1c(COc2ccccc2C(C)(C)C)nc2ccccc21,inactive
14,O=C1NC(c2ccc(-c3ccccc3[N+](=O)[O-])o2)C(C(=O)c2ccc(Cl)cc2)C(O)(C(F)(F)F)N1 (stereo not given),inactive
15,Nc1nc(N)c(N=O)c(N)n1,inactive
16,O=C(CSc1nc(=O)n(Cc2cccnc2)c2c1CCC2)Nc1ccc(F)cc1F,inactive
17,CCOc1ncccc1C(=O)NNC(=O)c1cccc(S(=O)(=O)Nc2ccccc2OC)c1,inactive
18,CN(C(=O)CCN1C(=O)/C(=C/c2ccccc2F)SC1=S)C1CCS(=O)(=O)C1 (stereo not given),inactive
19,O=[N+]([O-])c1c(NCCO)cc(Sc2nc3ccccc3s2)c2nonc12,44.7 µM (active)
20,NC(=O)Nc1ccc(/C=C/c2ccnc3ccccc23)cc1,inactive
21,c1ccc(CSc2nnc(-c3ccco3)c(-c3ccco3)n2)cc1,56.2 µM (active)
